Inconclusive results are not listed. Calls of active or inactive are those of the source. How the source made its calls, unless noted: active means hit-call score of the fitted dose curve at least 0.9, where 1 is the maximum; inactive means score below 0.9.
Test: CCTE_Shafer_MEA_dev_AB: CCTE's Alamar Blue Assay for Cytotoxicity in the Neural Network Formation Assay, Shafer Lab (AID 2284083; active means hit-call score of the fitted dose curve at least 0.9, where 1 is the maximum;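 further: resazurin reduction fluorescence as viability of cultured neurons; twelve days of exposure from plating with re-dosing on DIV 5 and 9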)
Details: not given
Outline: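 Resazurin fluorescence, relative to DMSO, gauges viability after twelve days of exposure that began at plating of rat cortical neurons (1.5 x 10^5 cells/well, 48-well MEA); treatment renewed with full medium exchange on DIV 5 and 9.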

SMILES | AC50 | outcome
NC(=O)c1ccc(N)nc1 | 8.53 µM (active) | 
Cc1cc(C(F)(C(F)(F)F)C(F)(F)F)ccc1NC(=O)c1cccc(I)c1C(=O)NC(C)(C)CS(C)(=O)=O | 4.32 µM (active) | 
CCOCn1c(-c2ccc(Cl)cc2)c(C#N)c(Br)c1C(F)(F)F | 20.4 µM (active) | 
CC1(C)[C@H](C(=O)O[C@H](C#N)c2cccc(Oc3ccccc3)c2)[C@@H]1/C=C(\Cl)C(F)(F)F | 12.9 µM (active) | 
CS(=O)(=O)c1ccc(C(=O)C2C(=O)CCCC2=O)c(Cl)c1COCC(F)(F)F |  | inactive
CC(C)[C@@H](Nc1ccc(C(F)(F)F)cc1Cl)C(=O)OC(C#N)c1cccc(Oc2ccccc2)c1 (some centres undefined) | 14.5 µM (active) | 
Cc1ccccc1OP(=O)(Oc1ccccc1C)Oc1ccccc1C | 21.1 µM (active) | 
CC(F)(F)CC(F)(F)F |  | inactive
O=S(=O)(F)C(F)(F)C(F)(F)C(F)(F)C(F)(F)F |  | inactive
OC(Cc1ccccc1Cl)(Cn1[nH]cnc1=S)C1(Cl)CC1 (centres undefined) | 71.3 µM (active) | 

Test: CCTE_Shafer_MEA_acute_LDH: CCTE's Lactate Dehydrogenase Assay for Cytotoxicity in the Neural Acute Assay, Shafer Lab (AID 2284086; active means hit-call score of the fitted dose curve at least 0.9, where 1 is the maximum;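 further: active means LDH release rises above DMSO vehicle level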)
Details: not given
Outline: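 Released lactate dehydrogenase, read at 490 nm, indicated cytotoxicity after acute 40-min compound treatment of rat cortical neuron networks grown on 48-well MEA plates.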

SMILES | outcome
CCCCCCCCCCCCc1cccc(S(=O)(=O)O)c1 | inactive
Cc1cc(C(F)(C(F)(F)F)C(F)(F)F)ccc1NC(=O)c1cccc(I)c1C(=O)NC(C)(C)CS(C)(=O)=O | inactive
CC(C)(C)c1ccccc1O | inactive
OCCCCO | inactive
Clc1cccc(Cl)c1Cl | inactive
N#Cc1cccnc1 | inactive
Oc1cc(Cl)c(Cl)cc1Cl | inactive
CCCCOC(=O)COC(=O)c1ccccc1C(=O)OCCCC | inactive
CS(=O)(=O)c1ccc(C(=O)C2C(=O)CCCC2=O)c(Cl)c1COCC(F)(F)F | inactive
CC(C)[C@@H](Nc1ccc(C(F)(F)F)cc1Cl)C(=O)OC(C#N)c1cccc(Oc2ccccc2)c1 (some centres undefined) | inactive
Cc1ccccc1OP(=O)(Oc1ccccc1C)Oc1ccccc1C | inactive
O=C(Cc1ccccc1)OCCc1ccccc1 | inactive

Test: CCTE_Shafer_MEA_dev_correlation_coefficient_mean: CCTE's Neural Network Formation Assay for Mean Correlation Coefficient, Shafer Lab (AID 2284093);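 on AC50: well mean pairwise spike train correlation integrated as AUC over recording days 5 to 12; potency fitted for loss of correlation relative to DMSO vehicle wells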
Details: not given
Outline: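 Primary rat cortical neurons on PEI-coated 48-well MEA plates (16 electrodes/well) were exposed from plating day 0 through DIV12, with compound renewed at DIV5 and 9. Pairwise spike correlations were averaged per well; trapezoidal AUC across DIV5, 7, 9, 12.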

SMILES | outcome | AC50
CC(=O)C(F)(F)C(F)(F)F | inactive | 
NC(=O)c1ccc(N)nc1 |  | 4.57 µM (active)
Cc1cc(C(F)(C(F)(F)F)C(F)(F)F)ccc1NC(=O)c1cccc(I)c1C(=O)NC(C)(C)CS(C)(=O)=O |  | 19.2 µM (active)
CCOCn1c(-c2ccc(Cl)cc2)c(C#N)c(Br)c1C(F)(F)F |  | 5.53 µM (active)
CC1(C)[C@H](C(=O)O[C@H](C#N)c2cccc(Oc3ccccc3)c2)[C@@H]1/C=C(\Cl)C(F)(F)F |  | 5.11 µM (active)
CNC(=O)CSP(=O)(OC)OC | inactive | 
C=CCOC(F)(C(F)(F)F)C(F)(F)F | inactive | 
FC(F)OCC(F)(F)C(F)(F)F | inactive | 
CS(=O)(=O)c1ccc(C(=O)C2C(=O)CCCC2=O)c(Cl)c1COCC(F)(F)F | inactive | 
CC(C)[C@@H](Nc1ccc(C(F)(F)F)cc1Cl)C(=O)OC(C#N)c1cccc(Oc2ccccc2)c1 (some centres undefined) |  | 14.5 µM (active)
Cc1ccccc1OP(=O)(Oc1ccccc1C)Oc1ccccc1C |  | 15 µM (active)
CC(F)(F)CC(F)(F)F | inactive | 
O=S(=O)(F)C(F)(F)C(F)(F)C(F)(F)C(F)(F)F | inactive | 
C=CC(F)(C(F)(F)F)C(F)(F)C(F)(F)F (centres undefined) | inactive | 
OC(Cc1ccccc1Cl)(Cn1[nH]cnc1=S)C1(Cl)CC1 (centres undefined) |  | 21.5 µM (active)

Test: UKN2_HCS_IMR90_neural_migration: University of Konstanz (UKN) Leist Lab Neural Crest Cell Migration Assay in human induced IMR90 Pluripotent Stem Cells (UKN2) (AID 2284204)
Details: actives raise or lower the signal
Procedure: UKN2_HCS_IMR90 is a cell-based, multiplexed-readout assay screening for neural crest cell migration and cell viability that uses IMR90 (neural crest cells differentiated from iPSC), a human embryo cell line, with measurements taken at […] after chemical dosing in a microplate: 96-well plate. UKN2, also known as cMINC, is an assay that uses IMR90 cells (neural crest cells differentiated from iPSC) as a model of neural crest cell migration. 24 hr after cell seeding, cell migration was initiated and proceeded for 24 hr. Then, chemical was applied, and after 24 hr of exposure migration and viability were assessed using high-content imaging of cells stained with calcein-AM and Hoechst H-33342.UKN2_HCS_IMR90_neural_migration is an assay component measured from the UKN2_HCS_IMR90 assay. It is designed to make measurements of neural crest cell migration, a form of morphology reporter, as detected with Fluorescence intensity signals by HCS Fluorescent Imaging.The assay endpoint UKN2_HCS_IMR90_neural_migration was analyzed with bidirectional fitting relative to DMSO as the negative control and baseline of activity. Using a type of morphology reporter, gain or loss-of-signal activity can be used to understand developmental effects. To generalize the intended target to other relatable targets, this assay endpoint is annotated to the neurodevelopment intended target family, where the subfamily is neural crest cell migration.
The wells are coated with PLO/laminin/fibronectin. Then, silicone stoppers are placed into the wells of a 96-well plate. Cells are seeded around the stoppers and allowed to attach for 24 hours. Day 0: The silicone stoppers are removed and the medium is replaced with pre-warmed, fresh N2-S medium containing the cytokines EGF and FGF. Cells are allowed to migrate into the cell free area. Day 1: 25 ul of the 5x concentrated toxicants are added to the wells. The cells plus toxicants are incubated for 24 h. Day 2: Cells are stained with calcein-AM and Hoechst (H-33342) for 30 min before imaging with a high content imaging microscope. Quantification of migration and viability is done by high content imaging analysis.

SMILES | AC50 | outcome
CCOCn1c(-c2ccc(Cl)cc2)c(C#N)c(Br)c1C(F)(F)F | 9.47 µM (active) | 
CNC(=O)CSP(=O)(OC)OC |  | inactive
Cc1ccccc1OP(=O)(Oc1ccccc1C)Oc1ccccc1C | 4.73 µM (active) | 
O=S1OC[C@@H]2[C@H](CO1)[C@]1(Cl)C(Cl)=C(Cl)[C@@]2(Cl)C1(Cl)Cl (some centres undefined) | 14.6 µM (active) | 
OC(Cc1ccccc1Cl)(Cn1[nH]cnc1=S)C1(Cl)CC1 (centres undefined) | 35.4 µM (active) | 

Test: UKN4_HCS_LUHMES_neurite_outgrowth: University of Konstanz (UKN) Leist Lab Neurite Outgrowth Assay in human LUHMES cells (UKN4) (AID 2284206)
Details: actives raise or lower the signal
Outline: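 2-day-differentiated LUHMES, 24 h cpd exposure, live calcein-AM + H-33342 stain, HCS fluorescence imaging of neurite area; DMSO = baseline, bidirectional fit.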

SMILES | AC50 | outcome
Cc1cc(C(F)(C(F)(F)F)C(F)(F)F)ccc1NC(=O)c1cccc(I)c1C(=O)NC(C)(C)CS(C)(=O)=O | 0.264 µM (active) | 
CNC(=O)CSP(=O)(OC)OC |  | inactive
O=S1OC[C@@H]2[C@H](CO1)[C@]1(Cl)C(Cl)=C(Cl)[C@@]2(Cl)C1(Cl)Cl (some centres undefined) | 18.6 µM (active) | 

Test: IUF_NPC1b_proliferation_BrdU_72hr: Leibniz Research Institute for Environmental Medicine (IUF) 72-hour Neural Progenitor Cell Bromodeoxyuridine (BrdU) Proliferation Assay (NPC1b) (AID 2284207)
Details: not given
Outline: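 BrdU luminescence ELISA quantified DNA synthesis over the last 16 h of a 72 h exposure, fitted against DMSO. Primary hNPC spheres from gestational week 16-19 cortex grown with EGF/FGF at 37C, pH 7.2-7.6.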

SMILES | outcome | AC50
Cc1cc(C(F)(C(F)(F)F)C(F)(F)F)ccc1NC(=O)c1cccc(I)c1C(=O)NC(C)(C)CS(C)(=O)=O | inactive | 
CCOCn1c(-c2ccc(Cl)cc2)c(C#N)c(Br)c1C(F)(F)F | inactive | 
CC1(C)[C@H](C(=O)O[C@H](C#N)c2cccc(Oc3ccccc3)c2)[C@@H]1/C=C(\Cl)C(F)(F)F |  | 3.63 µM (active)
CNC(=O)CSP(=O)(OC)OC | inactive | 
CS(=O)(=O)c1ccc(C(=O)C2C(=O)CCCC2=O)c(Cl)c1COCC(F)(F)F | inactive | 
CC(C)[C@@H](Nc1ccc(C(F)(F)F)cc1Cl)C(=O)OC(C#N)c1cccc(Oc2ccccc2)c1 (some centres undefined) | inactive | 
Cc1ccccc1OP(=O)(Oc1ccccc1C)Oc1ccccc1C | inactive | 
O=S1OC[C@@H]2[C@H](CO1)[C@]1(Cl)C(Cl)=C(Cl)[C@@]2(Cl)C1(Cl)Cl (some centres undefined) | inactive | 
OC(Cc1ccccc1Cl)(Cn1[nH]cnc1=S)C1(Cl)CC1 (centres undefined) |  | 0.0417 µM (active)
